Measured values taken from publication PMC5540273 (PLoS ONE, 2017).
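Further: KINOMEscan kinase panel screen.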

Each compound was assayed on T1, OSR1. Details: concentration: 1 μM,replicates: in singlicate; n = 1.
T1 construct: gene OXSR1
For `Cl.Cl.NC[C@H](CC1CCCCC1)NC(=O)c1cc(Br)c(-c2ccnc3[nH]ccc23)s1` [GSK1581427], the “%Inh” value was 20%. In the case of `CN(C)CCOc1ccc(-c2cc(-c3c[nH]nc3-c3ccccn3)ccn2)cc1` [GW835314], the “%Inh” value is reported as 0%. With `CNC(=O)c1ccccc1Sc1ccc2c(/C=C/c3ccccn3)n[nH]c2c1` the “%Inh” value was 0%. `O=C(NCCNc1ccnc(NCc2ccc(F)cc2)n1)c1cc2ccccc2s1` [GSK1379944] was tested, and the “%Inh” value was 11%. In the case of `Cc1cc2cn[nH]c2cc1-c1cccc2c(N)c(C(N)=O)nnc12`, the “%Inh” value is reported as 48%. With `CC(C)N1C(=O)Cc2cc(Nc3ncc(C(F)(F)F)c(NCc4cccc(S(C)(=O)=O)c4)n3)ccc21` the “%Inh” value was 5%. In the case of `Cl.Oc1cc(-c2nc(-c3ccccc3)[nH]c2-c2ccncc2)ccc1Cl` [SB-386023], the “%Inh” value is reported as 8%. `CC(C)Nc1cc(-c2ccc3c(N)n[nH]c3c2)nc(N)n1` [GSK2221681] was tested, and the “%Inh” value was 0%. `Cc1ccc(-n2nc(C(C)(C)C)cc2NC(=O)Nc2ccc(OCCN3CCOCC3)c3ccccc23)cc1` [GW839464] was tested, and the “%Inh” value was 0%. In the case of `C[C@@H](Oc1cc(-c2cnn(C3CCNCC3)c2)cnc1N)c1c(Cl)ccc(F)c1Cl`, the “%Inh” value is reported as 36%. For `Cc1n[nH]c2ccc(-c3cc(OC[C@@H](N)Cc4ccccc4)cnc3-c3ccoc3)cc12.O=C(O)C(F)(F)F.O=C(O)C(F)(F)F` [GSK507358], the “%Inh” value was 12%. With `CCN(CC)CCOc1ccc(Nc2ncc3cc(-c4c(Cl)cccc4Cl)c(=O)n(C)c3n2)cc1` [SB-601273] the “%Inh” value was 16%. For `Cl.Cl.Nc1nc(-c2ccc3c(N)n[nH]c3c2)cc(N2CCCC(NC(=O)c3ccccc3)C2)n1` (stereo not drawn) [GSK2286775], the “%Inh” value was 0%. In the case of `Cc1cc(C(=O)Nc2ccc(Oc3ccc4nc(NC(=O)C5CC5)cn4n3)cc2)nn1-c1ccccc1`, the “%Inh” value is reported as 0%. For `Nc1nc(Nc2ccccc2)cc(-c2ccc3c(N)n[nH]c3c2)n1` [GSK2225749], the “%Inh” value was 14%.

These compounds were tested on PAK1. Details: concentration: 1 μM,replicates: in singlicate; n = 1.
For `CCn1c(-c2nonc2N)nc2c(C#CC(C)(C)O)nc(OCCN)cc21.Cl.Cl` [GSK902056], the “%Inh” value was 11%. For `COc1ccc(C[C@@H](CN)NC(=O)c2cc(Br)c(-c3ccnc4[nH]ccc34)s2)cc1.Cl.Cl` [GSK1389063], the “%Inh” value was 78%. With `Cc1ccc2c(-c3ccncc3)c(-c3ccc(F)cc3)nn2c1.Cl` [GW461484] the “%Inh” value was 29%. In the case of `Cl.Cl.NC[C@H](Cc1ccc(C(F)(F)F)cc1)NC(=O)c1cc(Br)c(-c2ccnc3[nH]ccc23)s1` [GSK1487252], the “%Inh” value is reported as 37%. In the case of `O=C(NCCCN1CCOC1=O)c1cnc(NCc2cc(Cl)ccc2Cl)nc1NC1CCCC1`, the “%Inh” value is reported as 9%. With `C=CC(=O)Nc1cc2c(Nc3ccc(F)c(Cl)c3)ncnc2cc1OCCCN1CCOCC1` [GW781483] the “%Inh” value was 0%. In the case of `NC(=O)c1cc(-c2ccccc2)cc2c(C3CCNCC3)c[nH]c12` [GSK301362], the “%Inh” value is reported as 30%. In the case of `C[C@@H]1CCN(C(=O)CC#N)C[C@@H]1N(C)c1ncnc2[nH]ccc12`, the “%Inh” value is reported as 0%. For `Cc1occc1-c1nc(N)c(OC[C@@H](N)Cc2c[nH]c3ccccc23)cc1-c1cc2c(C)n[nH]c2cn1` [GSK1660450], the “%Inh” value was 97.8%. With `C[C@H]1Oc2cc(cnc2N)-c2c(nn(C)c2C#N)CN(C)C(=O)c2ccc(F)cc21` the “%Inh” value was 8%. With `CN(C)CC(O)COc1ccc(Nc2nccc(-c3cnn4nc(N5CCOCC5)ccc34)n2)cc1` (stereo not drawn) [GW767488] the “%Inh” value was 17%. In the case of `CCN(CC)CCCCNc1ncc2cc(-c3c(Cl)cccc3Cl)c(NC(=O)NC(C)(C)C)nc2n1`, the “%Inh” value is reported as 18%. `Cl.Cl.NC[C@H](CC1CCCCC1)NC(=O)c1cc(Br)c(-c2ccnc3[nH]ccc23)s1` [GSK1581427] was tested, and the “%Inh” value was 38%. For `CN(C)CCOc1ccc(-c2cc(-c3c[nH]nc3-c3ccccn3)ccn2)cc1` [GW835314], the “%Inh” value was 0%. `CNC(=O)c1ccccc1Sc1ccc2c(/C=C/c3ccccn3)n[nH]c2c1` was tested, and the “%Inh” value was 9%. With `O=C(NCCNc1ccnc(NCc2ccc(F)cc2)n1)c1cc2ccccc2s1` [GSK1379944] the “%Inh” value was 15%. For `Cc1cc2cn[nH]c2cc1-c1cccc2c(N)c(C(N)=O)nnc12`, the “%Inh” value was 24%. `CC(C)N1C(=O)Cc2cc(Nc3ncc(C(F)(F)F)c(NCc4cccc(S(C)(=O)=O)c4)n3)ccc21` was tested, and the “%Inh” value was 8%. In the case of `Cl.Oc1cc(-c2nc(-c3ccccc3)[nH]c2-c2ccncc2)ccc1Cl` [SB-386023], the “%Inh” value is reported as 0%. `CC(C)Nc1cc(-c2ccc3c(N)n[nH]c3c2)nc(N)n1` [GSK2221681] was tested, and the “%Inh” value was 34%. `Cc1ccc(-n2nc(C(C)(C)C)cc2NC(=O)Nc2ccc(OCCN3CCOCC3)c3ccccc23)cc1` [GW839464] was tested, and the “%Inh” value was 0%. In the case of `C[C@@H](Oc1cc(-c2cnn(C3CCNCC3)c2)cnc1N)c1c(Cl)ccc(F)c1Cl`, the “%Inh” value is reported as 12%. In the case of `Cc1n[nH]c2ccc(-c3cc(OC[C@@H](N)Cc4ccccc4)cnc3-c3ccoc3)cc12.O=C(O)C(F)(F)F.O=C(O)C(F)(F)F` [GSK507358], the “%Inh” value is reported as 88%. In the case of `CCN(CC)CCOc1ccc(Nc2ncc3cc(-c4c(Cl)cccc4Cl)c(=O)n(C)c3n2)cc1` [SB-601273], the “%Inh” value is reported as 82%. `Cl.Cl.Nc1nc(-c2ccc3c(N)n[nH]c3c2)cc(N2CCCC(NC(=O)c3ccccc3)C2)n1` (stereo not drawn) [GSK2286775] was tested, and the “%Inh” value was 6%. With `Cc1cc(C(=O)Nc2ccc(Oc3ccc4nc(NC(=O)C5CC5)cn4n3)cc2)nn1-c1ccccc1` the “%Inh” value was 0%. `Nc1nc(Nc2ccccc2)cc(-c2ccc3c(N)n[nH]c3c2)n1` [GSK2225749] was tested, and the “%Inh” value was 27%.
